Test results: PubChem BioAssay (NCATS)
Inconclusive results are not listed. A call without a number means that no potency is given here. The source made the active and inactive calls. Calls come from the whole dose curve; as a rule, active = well fitted inhibition curve with a large enough effect; inconclusive = small, poorly fitted or top-dose-only effect; inactive = flat fitted curve, though single readings scatter.

Tested on: W2
Experiment: qHTS profiling for inhibitors of Plasmodium falciparum proliferation (AID 504749); note: nearly all actives have a fitted effect of over 60% in size
Details: P. falciparum in erythrocytes, SYBR Green DNA, 72 h; series mostly up to 28.7 µM
In short: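 SYBR Green fluorescence of parasite DNA, read after lysis and overnight dark incubation, measured growth over 72 h in erythrocyte culture at 0.3% parasitemia and 2.5% hematocrit. Data normalised to DMSO and 0.29 uM artemisinin, with plate-drift correction.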
Potency is the fitted concentration of half-maximal effect.

| Structure (SMILES) | Potency |
| --- | --- |
| C[C@H](Cn1cnc2c(N)ncnc21)OCP(=O)(O)O | inactive |
| N[C@@H](Cc1cc(I)c(Oc2cc(I)c(O)c(I)c2)c(I)c1)C(=O)O | inactive |
| CNC[C@H](O)c1ccc(O)c(O)c1 | inactive |
| Cc1cc(=O)oc2cc(O)ccc12 | inactive |
| Nc1ccc(S(N)(=O)=O)cc1 | inactive |
| CCCCc1ccc2nc(NC(=O)OC)[nH]c2c1 | inactive |
| COc1cc(OC)c(C(=O)CCCN2CCCC2)c(OC)c1 | inactive |
| CN1CCC(=C2c3ccccc3CCc3sccc32)CC1 | 1.51 µM (active) |
| CCOC(=O)c1c(C)n(C)c2ccc(O)cc12 | inactive |
| Cc1cc(=O)c2c(O)c3c(O)cc(=O)c4c3c3c(cc(O)c1c23)C(C)(C)C=4O | 1.35 µM (active) |
| O=C(O)c1cccnc1Nc1cccc(C(F)(F)F)c1 | inactive |
| CCC(C)(Oc1ccc(C2(c3ccc(OC(C)(CC)C(=O)O)cc3)CCCCC2)cc1)C(=O)O (stereo not given) | inactive |
| CCOc1cc(CC(=O)N[C@@H](CC(C)C)c2ccccc2N2CCCCC2)ccc1C(=O)O | inactive |
| CC(S)C(=O)NCC(=O)O (stereo not given) | inactive |
| COCCCOc1ccnc(CS(=O)c2nc3ccccc3[nH]2)c1C (stereo not given) | 1.07 µM (active) |
| CNC[C@@H](O)[C@@H](O)[C@H](O)[C@H](O)CO | inactive |
| O=C(NCCO[N+](=O)[O-])c1cccnc1 | inactive |
| CC1(C)NC(=O)N(c2ccc([N+](=O)[O-])c(C(F)(F)F)c2)C1=O | inactive |
| Cc1ccc(NC(=O)c2ccc(CN3CCN(C)CC3)cc2)cc1Nc1nccc(-c2cccnc2)n1 | 6.01 µM (active) |
| c1ccc2[nH]c(-c3cscn3)nc2c1 | inactive |
